The campaign covered roughly 5,500 compounds. About 2,000 (36%) were called active. Roughly 18% stayed inconclusive and do not appear here. Cut-off read from the data, not from the text of the source: active = normalized growth mostly below about 0.91 (no sharp cut-off); inconclusive = no clear call, values can overlap the other calls; inactive = mostly above about 0.92. Some of the results follow.
Experiment: chemical genetic growth profiling, strain panel (AID 1159580);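 note: tested at 20 µM; growth read once vehicle control cultures reached saturation at 30 °C; 1 = growth at the plate median or of vehicle wells; lower values mean less growth of the strain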
Conditions: S. cerevisiae deletion strains, growth OD

Measured: normalized growth

CCCCc1ccc(C(=O)O)nc1
inactive: locus YAL013W, strain DEP1, hits give low values 1.02 | locus YAL040C, strain CLN3, hits give low values 0.992 | locus YCL061C, strain MRC1 (second series), hits give low values 1 | locus YDR363W, strain ESC2, hits give low values 1.02 | locus YER002W, strain NOP16, hits give low values 1.05 | locus YGR078C, strain PAC10, hits give low values 1 | locus YJR075W, strain HOC1, hits give low values 1.07 | locus YNL175C, strain NOP13, hits give low values 0.988 | locus YNL197C, strain WHI3, hits give low values 1.01 | locus YNL224C, strain SQS1, hits give low values 0.979 | locus YNL322C, strain KRE1, hits give low values 1.02 | locus YOR083W, strain WHI5 (second series), hits give low values 1.05 | locus YPL055C, strain LGE1, hits give low values 1.03
